Compound activity as filed in PubChem BioAssay.
Rows were chosen to be rich in hits. Some 9.4% of all compounds tested hit in one or more screens of this group.
FLuc counter = qHTS profiling assay for firefly luciferase inhibitor/activator using purifed enzyme and Km concentrations of substrates (counterscreen for miR-21 project) | Potency, µM (titrated, usually from 57.5 µM), for the others: top-dose activity change, negative = inhibition, hits mostly inhibitors | 360,000 tested, 6.9% active | AID 588342, 2011 | Luciferin 4-monooxygenase (Photinus pyralis), P08659 | purified FLuc, Km substrates, luminescence inhibition;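 note: plate controls were vehicle for no effect and reference inhibitor for full effect; nearly all actives have a fitted effect of over 55% in size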
Target sequence (P08659 whole entry, looked up): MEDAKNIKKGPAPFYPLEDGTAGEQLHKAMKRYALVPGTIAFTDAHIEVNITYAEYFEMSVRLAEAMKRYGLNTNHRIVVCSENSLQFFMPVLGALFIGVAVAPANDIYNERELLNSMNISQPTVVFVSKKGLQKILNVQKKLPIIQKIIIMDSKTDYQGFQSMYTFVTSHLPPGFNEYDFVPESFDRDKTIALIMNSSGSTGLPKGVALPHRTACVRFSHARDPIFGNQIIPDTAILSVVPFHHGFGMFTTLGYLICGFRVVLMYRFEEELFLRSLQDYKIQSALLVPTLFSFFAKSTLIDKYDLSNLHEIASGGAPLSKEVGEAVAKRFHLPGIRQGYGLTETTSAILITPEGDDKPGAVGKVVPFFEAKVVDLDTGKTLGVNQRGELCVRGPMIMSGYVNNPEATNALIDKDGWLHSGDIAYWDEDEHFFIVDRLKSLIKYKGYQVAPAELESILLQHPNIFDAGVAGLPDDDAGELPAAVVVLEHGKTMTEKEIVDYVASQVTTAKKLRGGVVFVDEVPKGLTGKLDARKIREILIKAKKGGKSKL
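Purified P. pyralis luciferase, 10 nM final, with Km-level 10 uM D-luciferin and 10 uM ATP in 50 mM Tris acetate pH 7.5, 10 mM Mg acetate, 0.01% Tween-20, 0.05% BSA; 6-point qHTS titration about 60 µM downward; luminescence read.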
SMN2 splice enh = qHTS Assay for Enhancers of SMN2 Splice Variant Expression; HEK293 SMN2-luciferase splicing reporter, luminescence, 30-36 h; Potency, µM (top dose mostly 46.1 µM), for inactives: at the top dose activity change, positive = activation, hits mostly activators; 210,000 tested, 2.8% active; note: % of control where 0% means no effect; nearly all actives have a fitted effect of over 55% in size
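HEK293 cells carry an SMN2 minigene-luciferase reporter in which exon 7 inclusion puts luciferase in frame. Cells were seeded at 2000 cells/well, attached for 10-12 hours, then exposed to compounds for 30-36 hours at 37C before ONE-Glo luminescence.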
NPC1 prom act = qHTS Assay for NPC1 Promoter Activators; Huh7 NPC1 promoter luciferase reporter, 24 h; Potency, µM (titrated, usually from 9.22 µM), inactives show top-dose activation, actives largely listed as activators; 320,000 tested, 2.4% active; AID 485313, 2010; note: % of control where 0% means no effect; nearly all actives have a fitted effect of over 60% in size
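Cells: Huh7 expressing luciferase under the NPC1 promoter, 1500/well. Seeded 2 h, compound added, incubated 24 h at 37 °C. Luciferase reagent, 10 min ambient, then luminescence.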
ELG1 genotoxic = qHTS screen for small molecules that induce genotoxicity in human embryonic kidney (HEK293T) cells expressing luciferase-tagged ELG1 | Potency, µM (titrated, usually from 46 µM), without a hit: top-dose activity change, positive = activation, hits mostly activators | HEK293T ELG1-luciferase reporter, luminescence, 16 h | 330,000 tested, 1.3% active | AID 504466, 2011; note: % of control where 0% means no effect; nearly all actives have a fitted effect of over 60% in size
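After overnight (16 hr) compound treatment at 37 °C, ELG1-luciferase HEK293T cells were lysed with ONE-Glo; luminescence quantified 30 min later at room temperature.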
ELG1 DNA repair = qHTS screen for small molecules that inhibit ELG1-dependent DNA repair in human embryonic kidney (HEK293T) cells expressing luciferase-tagged ELG1. HEK293T ELG1-luciferase reporter, luminescence, 16 h; DNA damage induced by 5-fluorouridine. Potency, µM (top dose mostly 46.1 µM), for the others: top-dose activity change, negative = inhibition, hits mostly inhibitors. 330,000 tested, 2.3% active. AID 504467, 2011; note: % is set by controls: 0 for no effect and ±100 for the full control effect; nearly all actives have a fitted effect of over 55% in size
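Step one: seed 2,000 cells per well. Step two: pin-transfer compound or DMSO alongside 5-fluorouridine. Step three: incubate 16 hr, 37 °C, 5% CO2. Step four: add ONE-Glo, wait 30 min, read luminescence.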
Rab9 prom act = qHTS Assay for Rab9 Promoter Activators; Huh7 Rab9 promoter-luciferase reporter, luminescence, 24 h; Potency, µM (titrated, usually from 9.22 µM), for inactives: top-dose activation, negative = inhibition, hits mostly activators; 320,000 tested, 2.8% active; note: % of control where 0% means no effect; nearly all actives have a fitted effect of over 60% in size
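Huh7 reporter line, Rab9 promoter upstream of luciferase. Compound exposure 24 h at 37 °C in reduced-serum medium with 10% FBS. Read-out: luminescence.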
Active calls of the source: *; ? = inconclusive; . = not tested or not shown; [ ] = dose if it differs, or a comment. Calls come from the whole dose curve; as a rule, active = well fitted curve in the direction sought with a large enough effect; inconclusive = small, poorly fitted or top-dose-only effect, or another doubt; inactive = no such curve, though single readings can be large; an effect the other way counts as inactive or inconclusive. Potency is the fitted concentration of half-maximal effect.

SMILES	FLuc counter	SMN2 splice enh	NPC1 prom act	ELG1 genotoxic	ELG1 DNA repair	Rab9 prom act
O=C(NCCc1csc(-c2cccnc2)n1)c1cccc(Cl)c1	?	.	-3.2%	-5.3%	?	-4.1%
O=C(Nc1ccc2c(c1)OCCO2)c1cnn(-c2ccccc2)n1	4.78µM*	.	?	?	?	2.82µM*
Cc1cc2c(cc1NC(=O)c1ccccc1C)n(C)c(=O)c(=O)n2C	-1.3%	.	.	.	.	.
Cc1onc(-c2ccccc2)c1C(=O)c1c[nH]c(C(=O)NCc2ccccn2)c1	5.5%	-54.4%	0.6%	-13.8%	16.4µM*	-2.5%
COc1ccc(OC)c(NC(=O)CSc2nc3ccccc3c(=O)n2CCNC(C)=O)c1	-0.8%	-4.5%	-2.3%	-0.4%	3.9%	-2.4%
COc1ccc(C)cc1NC(=O)c1cc2c(s1)CCC2	15.1µM*	?	0.8%	12.8%	?	?
COc1ccc(C(=O)Nc2nc(CC(=O)NCCc3ccccc3)cs2)cc1	4.78µM*	.	23.9%	-7.6%	-22.2%	29.7%
CC(=O)NC(C)C(=O)OCC(=O)c1ccc(-c2ccccc2)cc1 (stereo not drawn)	13.5µM*	7.1%	-3.1%	11.3%	?	-3.7%
O=c1oc2ccccc2c(O)c1/C=N/c1nc(-c2ccc(O)c(O)c2)cs1	.	-3.7%[9.22 µM]	.	.	.	.
CC(C)c1ccccc1-n1c(SCc2cc(=O)oc3ccc4ccccc4c23)nnc1-c1cccnc1	4.9%	-71.3%	1.7%	-15.3%	23.1µM*	-6.9%
CC(C)(C)OC(=O)C[C@@H]1C/C=C\C[C@@H](CC(=O)N(CCO)Cc2ccccc2)C(=O)N[C@H](Cc2c[nH]c3ccccc23)COC1=O	.	.	.	-7.5%	?	.
Fc1ccc(-n2nnc(-c3ccccc3)n2)cc1	2.5%	.	-4.7%	1.7%	-6.0%	0.2%
Cc1ccc(CNC(=O)c2oc3ccc(S(=O)(=O)N4CCC(C)CC4)cc3c2C)cc1	0.9%	-27.6%	.	.	.	.
O=c1c(C(c2ccccc2)c2c(O)sc3ccccc3c2=O)c(O)sc2ccccc12	12µM*	-25.0%	0.9%	-17.5%	-17.1%	-3.2%
O=C(Nc1ccccc1)c1ccc(Br)o1	?	19.6%	16.0%	17.3%	?	14.6%
Cn1c(SCc2ccc(F)cc2)nnc1-c1cccs1	19µM*	?	2.24µM*	?	?	3.98µM*
O=C(COC(=O)c1cccc([N+](=O)[O-])c1)NCc1cccs1	3.7%	-1.5%	0.3%	2.7%	5.5%	4.1%
O=C(c1ccc(F)cc1)n1ccc(-c2cnc(-c3ccccc3)s2)n1	?	12.6µM*	1µM*	0.82µM*	?	0.708µM*
CCN(CC)c1ccc(NC(=O)C2=CC=CN3CCS(=O)(=O)N=C23)cc1	3.01µM*	.	17.4%	11.6%	?	?
CC(=O)Nc1ccccc1C(=O)C(=O)Nc1ccc(C)c(C)c1	?	17.8µM*	2µM*	?	?	0.891µM*
O=C(COC(=O)c1cccs1)NC1CCCCC1	21.3µM*	0.5%	1.9%	-0.8%	0.4%	5.2%
CC(C)(C)C1CCc2c(C(=O)NNC(=O)CCCC(=O)O)csc2C1 (stereo not drawn)	16.9µM*	-5.1%	-1.8%	0.2%	-8.3%	-2.2%
Cc1c(C(=O)OCCOc2ccccc2)[nH]c2c1C(=O)CCC2	0.953µM*	3.55µM*	4.47µM*	?	?	?
CCc1cccc(NC(=O)CCc2c(C)nn(-c3ccc(N4CCCCC4)nn3)c2C)c1	10.7µM*	.	24.1%	13.6%	-19.3%	?
Cc1ccc(OCC(=O)Nc2ccc(O)c(C(=O)O)c2)cc1C	16.9µM*	-4.0%	0.7%	2.2%	18.2%	0.8%
SMILES	FLuc counter	SMN2 splice enh	NPC1 prom act	ELG1 genotoxic	ELG1 DNA repair	Rab9 prom act
O=C(O)c1cc(-c2ccc(-c3ccccc3)cc2)nc2cc3ccccc3cc12	.	-1.3%[9.22 µM]	.	.	.	.
Oc1ccccc1/C=N/Nc1nccnc1Cl	16.9µM*	-86.3%	-25.2%	13µM*	?	-17.3%
CCN1CCN(c2ncnc3c2cnn3-c2cc(Cl)ccc2C)CC1	-0.8%	.	.	.	.	.
Fc1ccc(C(NCCc2ccc(Cl)cc2)c2nnc(-c3ccccc3Cl)o2)cc1 (stereo not drawn)	-3.4%	-9.8%	.	.	.	.
COC(=O)C(C)Oc1ccc2cc(-c3ccccc3)c(=O)oc2c1 (stereo not drawn)	23.9µM*	.	-0.7%	3.0%	?	-4.1%
CC(C)Oc1ccc(CNC(=O)c2ccc(CS(=O)c3cccc(Cl)c3)o2)cc1 (stereo not drawn)	-10.7%	.	.	.	.	.
CC(/C=N/Nc1nc(C)cc(=O)[nH]1)=C\c1ccccc1	?	-13.0%	5.8%	0.3%	?	13.5%
COc1cc(SC)ccc1C(=O)Nc1ccc(S(=O)(=O)N2CCCC2)cc1	-6.9%	-20.0%	-0.1%	17.6%	7.5%	-4.2%
O=C(c1cc2cc(Cl)ccc2o1)N1CCCC1	?	.	22.6%	?	?	19.8%
O=C(Nc1ccc2ccccc2c1)c1ccc(Br)o1	5.36µM*	.	3.55µM*	?	?	3.55µM*
O=C(OCC(=O)C12CC3CC(CC(C3)C1)C2)c1ccc(O)cc1	.	.	.	7.6%	?	.
O=C(c1cc(-c2cccc3ccccc23)nc2ccccc12)N1CCN(CCO)CC1	.	.	.	-3.7%	4.61µM*	.
